CHT allo act: human CHT allosteric activation; CHT-expressing cells, membrane potential dye, choline EC20; stronger effect = higher value; LV-AA mutant CHT in HEK293 cells; B-score at 10 µM; hit rate 0.49% among 310,000; AID 488977;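 active = initial fluorescence not abnormally high and integrated response B-score, plate-corrected, over 3 SD above library mean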
TMEM16A inh: blocks the mouse calcium-activated chloride channel TMEM16A; AID 588511; hit rate 1.2% among 310,000; HEK293 TMEM16A/YFP iodide influx fluorescence, ionomycin; normalized B-score (activity score, 25-100; higher = stronger inhibition) at 10 µM;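 active = ratio plate-corrected score three or more library SD toward inhibition, starting fluorescence score within five deviations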;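 also: score derived from kinetic fluorescence span divided by baseline fluorescence per well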
Target sequence (Q8BHY3 whole entry, looked up): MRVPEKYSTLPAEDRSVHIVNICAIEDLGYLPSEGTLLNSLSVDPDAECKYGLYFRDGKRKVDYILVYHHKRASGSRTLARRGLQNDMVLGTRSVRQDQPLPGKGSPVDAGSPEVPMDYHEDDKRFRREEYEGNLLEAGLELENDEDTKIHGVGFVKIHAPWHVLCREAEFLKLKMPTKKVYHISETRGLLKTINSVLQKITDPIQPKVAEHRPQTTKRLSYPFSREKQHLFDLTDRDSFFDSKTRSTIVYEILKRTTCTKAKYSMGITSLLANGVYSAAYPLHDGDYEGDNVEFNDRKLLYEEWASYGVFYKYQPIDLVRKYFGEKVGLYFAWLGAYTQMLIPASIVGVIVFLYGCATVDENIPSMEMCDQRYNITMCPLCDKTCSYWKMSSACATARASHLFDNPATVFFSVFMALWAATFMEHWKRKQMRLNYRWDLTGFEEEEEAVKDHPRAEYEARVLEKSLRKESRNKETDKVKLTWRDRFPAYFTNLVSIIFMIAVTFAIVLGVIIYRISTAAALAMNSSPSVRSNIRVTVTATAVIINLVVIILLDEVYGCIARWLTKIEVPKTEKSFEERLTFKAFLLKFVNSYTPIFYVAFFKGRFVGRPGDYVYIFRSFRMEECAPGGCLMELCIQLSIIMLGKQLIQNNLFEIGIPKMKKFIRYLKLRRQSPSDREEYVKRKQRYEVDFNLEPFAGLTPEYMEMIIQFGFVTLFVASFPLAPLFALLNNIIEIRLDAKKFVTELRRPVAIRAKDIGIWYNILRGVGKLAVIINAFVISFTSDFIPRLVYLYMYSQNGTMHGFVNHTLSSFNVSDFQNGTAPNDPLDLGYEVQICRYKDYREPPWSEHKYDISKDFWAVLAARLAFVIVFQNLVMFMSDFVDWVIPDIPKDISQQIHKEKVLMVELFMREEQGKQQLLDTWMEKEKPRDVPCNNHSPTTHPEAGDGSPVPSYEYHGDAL
ANO1 activ: activates or potentiates the mouse TMEM16A chloride channel; HEK293 TMEM16A/YFP-H148Q/I152L, iodide quench fluorescence; stronger effect = lower value; B-score at 10 µM; hit rate 0.3% among 340,000;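 active = fluorescence-ratio B-score plate-corrected deviation score at least 3 library SD below zero, with starting fluorescence score within 5 deviations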;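 also: channel opened by trigger with iodide after compound preincubation; score built on the fluorescence ratio of max minus min over baseline; more negative score means more quench and so TMEM16A activation or potentiation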
CHT block: inhibits the human high affinity choline transporter | hit rate 0.86% among 310,000 | Q9GZV3 | CHT-expressing cells, membrane potential dye, choline response; stronger effect = lower value | B-score at 10 µM;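 active = B-score over 3 SD under the library average, and starting fluorescence ratio not unusually high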;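 also: choline stimulus applied at its EC90 after an EC20 pre-addition; B-score computed on integrated fluorescence ratio after choline addition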
CHT act confirm: confirmation of human choline transporter (CHT) activators; shares compounds with CHT allo act; CHT-expressing cells, membrane potential dye fluorescence (FDSS); % of choline EC20–EC90 response window; HEK293 expressing CHT LV-AA mutant; choline added at its EC20; activation, % at 10 µM; hit rate 91% among 2,500;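 active = primary screen active, with duplicate mean activation above negative control mean plus 3 SD, cut at about 11% in these data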
HEK293 MP dye: counter-screen for CHT activators: effect in parental HEK293 cells | hit rate 62% among 2,500 | membrane potential dye fluorescence (FDSS); measured after EC20 choline addition | ratio readout change at 10 µM, hits read low | shares compounds with CHT allo act;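 active = duplicate-averaged ratio beyond 3 SD from buffer wells, up or down, though filed actives are nearly all decreases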
Large screens that a line does not name were inactive (follow-up assays come after a bar, where shown). Rows were chosen to be rich in hits. Some 2.3% of all compounds tested hit in one or more screens of this group.

CC(C)n1ncc2c(C(=O)NCc3cccnc3)cc(C3CC3)nc21	none (no result: CHT allo act, TMEM16A inh, CHT block)
CC1CCCc2sc3ncn(N)c(=N)c3c21 (stereo not given)	CHT allo act 7.1 | CHT act confirm 52 | HEK293 MP dye -50
CC1CN(C(=O)c2cccc(S(=O)(=O)N3CCN(c4ccc(F)cc4)CC3)c2)CC(C)O1 (stereo not given)	none
COc1ccccc1C(=O)NCCC(=O)N1CC(C)OC(C)C1 (stereo not given)	none (no result: CHT allo act, TMEM16A inh, CHT block)
CNS(=O)(=O)c1cccc(C(=O)OCC(=O)NC(C)CCc2ccccc2)c1 (stereo not given)	none
Cc1cnc(C(=O)Nc2cc(S(=O)(=O)N3CCOCC3)ccc2N2CCN(C)CC2)cn1	CHT allo act 9.7 | CHT act confirm 51 | HEK293 MP dye -57
O=C(c1ccc2ccccc2n1)N1CCN(S(=O)(=O)c2ccccc2)CC1	none (no result: CHT allo act, TMEM16A inh, CHT block)
CCN1C(=NCc2ccccc2)N[C@@H](c2ccccc2)[C@H](C(=O)OC)[C@H]1C	CHT allo act 6.9 | CHT act confirm 12 | HEK293 MP dye inactive
CCOc1ccccc1NC(=O)c1nc(S(=O)(=O)Cc2ccccc2)ncc1Cl	none
COc1ccc(CCNC(=O)C2CCN(C(=O)NC3CCCCC3)CC2)cc1	none
S=c1cn[nH]c2ccccc12	none (no result: CHT allo act, TMEM16A inh, CHT block)
NNC(=O)c1ccc(-c2cccc([N+](=O)[O-])c2)o1	none | CHT act confirm 15 | HEK293 MP dye -23
CCOc1ncccc1C(=O)OCC(=O)Nc1cc(C(C)(C)C)ccc1OC	none (no result: CHT allo act, TMEM16A inh, CHT block)
CCCCC1CCC(C(=O)NC2CCS(=O)(=O)C2)CC1 (stereo not given)	none | CHT act confirm 10 | HEK293 MP dye inactive
Cc1cc(C)c2cc3c(N)c(C(=O)N4CCc5ccccc5C4)sc3nc2c1	CHT allo act 6.4 | CHT act confirm inactive | HEK293 MP dye inactive
Cc1ccc(CNc2ncc(-c3ccc4c(c3)OCO4)n2C)cc1	CHT allo act 6.6 | CHT act confirm 25 | HEK293 MP dye -31
Cc1cc(C)nc(SCc2nnc(SCC(=O)Nc3nc(-c4ccccc4)cs3)n2C)n1	none
O=S(=O)(Nc1nc2ccccc2nc1NCc1ccco1)c1ccccc1	none
CCC(=O)c1ccc(OCC(O)CN2CCN(S(=O)(=O)c3ccc(NC(C)=O)cc3)CC2)cc1 (stereo not given)	none
Brc1cc2c(cc1Br)OCCOCCOCCOCCO2	none
CC1CCCC(C)N1/N=C/c1cc(Br)cc(Br)c1O (stereo not given)	none
Cn1c(=O)c2c(nc(N3CCOCC3)n2CCCNC2=NCCCCC2)n(C)c1=O	CHT allo act 8.4 | CHT act confirm 60 | HEK293 MP dye -63
Cc1ccc2c(c1)c1c3n2CCN(CC(O)CNC(C)C)C3CCC1 (stereo not given)	none | CHT act confirm 17 | HEK293 MP dye -31
COc1ccc2c(c1)c(C(=O)CN1CCC3(CC1)OCCO3)c(C)n2C	CHT allo act 6.4 | CHT act confirm 15 | HEK293 MP dye -41
CCc1ccccc1NS(=O)(=O)c1ccc2[nH]cc(C(=O)NCC3CCCO3)c(=O)c2c1 (stereo not given)	none
COc1ccc(C2=NC(C)(C)Cc3cc(OC)c(OC)cc32)cc1OC	none | CHT act confirm 72 | HEK293 MP dye -83
CC(C)(C)OC(=O)NCC(=O)NNC(=O)C(C(=O)OCc1ccccc1)c1ccccc1 (stereo not given)	none (no result: CHT allo act, TMEM16A inh, CHT block)
Cc1cc2nc3ccc(N(C)C)cc3nc2cc1N	none | CHT act confirm 30 | HEK293 MP dye -24
Cc1cccc(CNS(=O)(=O)c2csc(C(N)=O)c2)c1	none
COC(=O)[C@@H]1[C@@H](C)N(Cc2ccccc2)C(=O)N[C@H]1c1cccc(C(F)(F)F)c1	CHT allo act 9.4 | CHT act confirm inactive | HEK293 MP dye inactive
CC(C)CCn1c(NCCN(C)C)nc2c1c(=O)[nH]c(=O)n2C	none | CHT act confirm 26 | HEK293 MP dye -41
CCOC(=O)c1c(C)nc2ccccc2c1-c1ccccc1	none | CHT act confirm 16 | HEK293 MP dye inactive
C/C(=N\OC(=O)NC(C)C)c1sc(-c2ccccc2)nc1C	none
Cc1ccc(NC(=O)COC(=O)CCc2c(C)nc3ncnn3c2C)cc1C	none (no result: CHT allo act, TMEM16A inh, CHT block)
COc1ccc2c(c1)c(C(=O)CN1CCOCC1)c(C)n2C	none | CHT act confirm 38 | HEK293 MP dye -37
COc1ccc(C(c2nnnn2Cc2cccs2)N2CCN(c3ccccc3F)CC2)cc1 (stereo not given)	none | CHT act confirm 31 | HEK293 MP dye inactive
Cc1ccc(C#CC[N+]2(CC#Cc3ccc(C)cc3)CCCCC2)cc1	CHT allo act 8.7 | CHT act confirm 18 | HEK293 MP dye inactive
O=C1c2cccc3cccc(c23)C(=O)N1CC1CCN(CC(O)COCc2ccc3c(c2)OCO3)CC1 (stereo not given)	none | CHT act confirm 38 | HEK293 MP dye -56
CCOC(=O)[C@@H]1[C@H]2COc3ccc(Br)cc3[C@@H]2N2C(=O)N(c3ccccc3)C(=O)[C@@]12C	CHT allo act 8.7 | CHT act confirm 20 | HEK293 MP dye inactive
Cc1cc2c(cc1C)[n+](C)cn2CC(O)COCc1ccccc1 (stereo not given)	none | CHT act confirm 48 | HEK293 MP dye -35
CC(C)CCC(CCNCc1ccccn1)c1ccc(Cl)cc1 (stereo not given)	none | CHT act confirm 33 | HEK293 MP dye inactive
COc1cc(/C=C/C(=O)Nc2cccc(S(=O)(=O)NC3=NCCCCC3)c2)ccc1OCC#N	none
Cc1c(Cl)cccc1NC(=O)COC(=O)c1c2c(nc3ccccc13)CCN(Cc1ccccc1)C2	none | CHT act confirm 21 | HEK293 MP dye inactive
CN(C)CCNc1nc2c(c(=O)[nH]c(=O)n2C)n1CC(O)COc1ccc(Cl)cc1Cl (stereo not given)	CHT allo act 8.9 | CHT act confirm 51 | HEK293 MP dye -45
CCOC(=O)/C=C1/SCC(=O)N1CC(=O)Nc1ccc2c(c1)CCC2	none (no result: CHT allo act, TMEM16A inh, CHT block)
CCOc1ccc(S(N)(=O)=O)cc1-c1nc2c(C(C)(C)C)nn(C)c2c(=O)[nH]1	none
CCCNC(=S)N1CCC(C(=O)c2ccc(OC)cc2)CC1	CHT allo act 6.7 | CHT act confirm inactive | HEK293 MP dye inactive
CN1CCC(CC(C(=O)N2CCCC2)(c2ccccc2)c2ccccc2)C1 (stereo not given)	none (no result: CHT allo act, TMEM16A inh, CHT block)
Brc1ccc(-c2noc(COc3ccc4c(c3)CCC4)n2)o1	none
CCCCN(CCCC)CP(=O)(c1ccccc1)c1ccccc1	CHT allo act 8.9 | CHT act confirm 31 | HEK293 MP dye inactive
CCc1cc2c(=O)n(CCCOC)c(SCC(=O)Nc3oc(C)c4c(C)n[nH]c(=O)c34)nc2s1	none
CCCCCn1c(CN2CCN(C)CC2)nc2c1c(=O)n(C)c(=O)n2C	none | CHT act confirm 46 | HEK293 MP dye -36
Cc1cccn2c1nc(=S)n2C(=O)c1ccco1	none | CHT act confirm 27 | HEK293 MP dye -21
Cn1c2ccc(F)cc2c2ncn(CCCN(CCO)CCO)c(=O)c21	none | CHT act confirm 50 | HEK293 MP dye -41
CCN1C(=O)c2cccc3c(S(=O)(=O)N4CCNCC4)ccc1c23	none (no result: CHT allo act, TMEM16A inh, CHT block)
CCCN1C2=NCCN2c2ccccc21	CHT allo act 6.4 | CHT act confirm 41 | HEK293 MP dye -36
CCN1CCc2c(sc(NC(=O)c3ccc(S(=O)(=O)N4CCOCC4)cc3)c2C(N)=O)C1	CHT allo act 7.8 | CHT act confirm 38 | HEK293 MP dye -41

Assay outcomes (PubChem)
